Results reported in PubChem BioAssay (EPA / NIEHS).
“And” between values parts separate entries of the source, which are not always exact repeats. Identical values can stand only once. The source made the active and inactive calls. Rule for the calls: active = hit-call score of the fitted dose curve at least 0.9, where 1 is the maximum; inactive = score below 0.9.

What follows are molecules tested on Interleukin 2 (IL2), IL2 (gene 3558) (assay: BSK_BT_xIL2: BioMAP Diversity Plus: BT Assay for Interleukin 2 (IL2) Biomarker Activity (AID 2284245)). Conditions: primary human B cells with PBMC.
Method: BSK_BT is a cell-based, multiplexed-readout assay that uses B cell and peripheral blood mononuclear cells, a human vascular primary cell co-culture, with measurements taken at 24 hours after chemical dosing in a microplate: 96-well plate.BSK_BT_xIL2 is an assay component measured in the BSK_BT assay. It measures secreted IL-2 related to regulation of gene expression using LumineX xMAP technology.Data from the assay component BSK_BT_xIL2 was analyzed at the endpoint, BSK_BT_xIL2, in the positive analysis fitting direction relative to DMSO as the negative control and baseline of activity. Using a type of cytokine quantitation reporter, gain or loss-of-signal activity can be used to understand protein changes. To generalize the intended target to other relatable targets, this assay endpoint is annotated to the 'cytokine' intended target family, where the subfamily is 'interleukins'.
The levels of cell surface (or secreted, indicated by the prefix "s") biomarker endpoints were measured by ELISA. Overt cytotoxicity to cells in confluent adherent cultures (all systems other than the BT system) was assessed by measuring total protein levels using sulforhodamine B (SRB) staining in parallel cultures at the time of biomarker measurements, indicated as SRB endpoints. For proliferation assays for adherent cell types, individual cell types are cultured at sub-confluence and relative cell numbers quantified by SRB staining at time points optimized for each system (48 h: 3C and CASM3C systems; 72 h: BT and HDF3CGF systems; 96 h: SAg system). SRB was performed by staining cells with 0.1% SRB after fixation with 10% TCA and reading wells at 560 nm.Viability and proliferation of PBMC (T cells) was quantified by Alamar Blue reduction for the SAg and BT systems. For PBMC viability (referred to as PBMC Cytotoxicity within the assay endpoint names), cells were plated (75,000/well in a 96-well plate) and then chemical samples added for 1 h before addition of activators, SEB and TSST-1 (20 ng/mL final concentration each). Cells were incubated for 90 h. Then, Alamar Blue (20 uL/well) (Invitrogen, Cat DAL1100) was added for 6 h, and the plates were read with a fluorescence microplate reader at 546/580 nm (excitation/emission). For PBMC proliferation, cells were plated and activated as above but incubated for only 16 h prior to addition of Alamar Blue. Plates were read after 6 h.

Row | SMILES | outcome | AC50
1 | O=C(O)C=CC(F)(C(F)(F)F)C(F)(F)F | inactive | 
2 | OCC(F)(F)OC(F)(F)C(F)(F)OC(F)(F)C(F)(F)OC(F)(F)F |  | 53.9 µM (active) and 23.4 µM (active)
3 | OCC(F)(F)OC(F)(F)C(F)(F)OC(F)(F)CO | inactive | 
4 | COP(=O)(O)OC | inactive | 
5 | CCOP(=S)(OCC)SCS(=O)(=O)CC | inactive | 
6 | COC(=O)C(F)(F)C(F)(F)OC(F)(C(F)(F)F)C(F)(F)OC(F)=C(F)F (stereo not drawn) | inactive | 
7 | Cc1ccc2c(c1N)C(=O)c1ccccc1C2=O | inactive | 
8 | O=C(O)C(F)(F)OC(F)(F)C(F)(F)OC(F)(F)C(=O)O | inactive | 
9 | CC(C)Nc1ccc(Nc2ccccc2)cc1 |  | 5.05 µM (active)
10 | CCCCOCCOP(=O)(OCCOCCCC)OCCOCCCC | inactive | 
11 | CCCCC(CC)COP(=O)(Oc1ccccc1)Oc1ccccc1 (stereo not drawn) |  | 20 µM (active)
12 | COP(N)(=S)OC | inactive | 
13 | ClC(Cl)=C(c1ccc(Cl)cc1)c1ccccc1Cl |  | 31.4 µM (active)
14 | N#Cc1c(-c2ccc(Cl)cc2)[nH]c(C(F)(F)F)c1Br |  | 10.1 µM (active)
15 | CC(O)C(F)(F)C(F)(F)F (stereo not drawn) | inactive | 
16 | O=C(O)C(F)(OC(F)(F)C(F)(F)C(F)(F)F)C(F)(F)F (stereo not drawn) | inactive | 
17 | O=S1(=O)OCC2C(CO1)C1(Cl)C(Cl)=C(Cl)C2(Cl)C1(Cl)Cl (stereo not drawn) |  | 20 µM (active)
18 | Cc1c([N+](=O)[O-])cc2c(c1[N+](=O)[O-])C(C)(C)CC2(C)C |  | 20 µM (active)
19 | Nc1ccc([N+](=O)[O-])cc1Cl | inactive | 

Row | SMILES | outcome | AC50
20 | C=CC(=O)OCC(CC)(COC(=O)C=C)COC(=O)C=C |  | 2.34 µM (active)
21 | c1ccc2c(c1)sc1ccccc12 | inactive | 
22 | CCOP(=S)(OCC)SCSc1ccc(Cl)cc1 | inactive | 
23 | C=CC(=O)OCC(F)(F)C(F)F |  | 30.6 µM (active) and 34.5 µM (active)
24 | FC(F)(F)C(F)(C(F)(F)F)C(F)(F)C(F)(F)CC1CO1 (stereo not drawn) | inactive | 
25 | O=S(=O)(F)C(F)(F)C(F)(F)C(F)(F)C(F)(F)C(F)(F)C(F)(F)C(F)(F)C(F)(F)F | inactive | 
26 | OCC(F)(F)OC(F)(F)C(F)(F)OC(F)(F)C(F)(F)OC(F)(F)CO | inactive | 
27 | CC(Cl)CN(C)C (stereo not drawn) | inactive | 
28 | CCOP(=S)(OCC)SCn1nnc2ccccc2c1=O | inactive | 
29 | CC(C)(C)c1ccccc1OP(=O)(Oc1ccccc1)Oc1ccccc1 |  | 28.2 µM (active)
30 | CCCCC(CC)COC(=O)c1c(Br)c(Br)c(Br)c(Br)c1C(=O)OCC(CC)CCCC (stereo not drawn) | inactive | 
31 | O=C(O)C(F)(F)C(F)(F)C(=O)O | inactive | 
32 | O=P(OCC(Br)CBr)(OCC(Br)CBr)OCC(Br)CBr (stereo not drawn) |  | 27.7 µM (active)
33 | NC(=O)C(F)(F)C(F)(F)F | inactive | 
34 | CCOP(=S)(S)OCC | inactive | 
35 | O=C(O)C(F)(F)OC(F)(F)C(F)(F)OC(F)(F)F | inactive | 
36 | N#Cc1cc([N+](=O)[O-])ccc1N | inactive | 
37 | O=c1ssc(Cl)c1Cl |  | 6.44 µM (active)
38 | CCOP(=S)(NC(C)C)Oc1ccccc1C(=O)OC(C)C (stereo not drawn) |  | 20 µM (active)
